# Test results taken from PubChem BioAssay (Tox21).
# Records with an inconclusive call do not appear. Active and inactive are the calls of the source. The call rests on the fitted dose curve; in most records, active means well fitted activation curve with a large enough effect in the signal ratio in the repeat runs (not every such curve was filed as active); inconclusive means weak or mixed curves, or effect the other way; inactive means no such curve, though single readings can be large or run the other way; the % refers to the signal ratio.
# Molecular target: Glucocorticoid receptor (Homo sapiens) (UniProt P04150)
# Sequence (P04150 whole entry, looked up): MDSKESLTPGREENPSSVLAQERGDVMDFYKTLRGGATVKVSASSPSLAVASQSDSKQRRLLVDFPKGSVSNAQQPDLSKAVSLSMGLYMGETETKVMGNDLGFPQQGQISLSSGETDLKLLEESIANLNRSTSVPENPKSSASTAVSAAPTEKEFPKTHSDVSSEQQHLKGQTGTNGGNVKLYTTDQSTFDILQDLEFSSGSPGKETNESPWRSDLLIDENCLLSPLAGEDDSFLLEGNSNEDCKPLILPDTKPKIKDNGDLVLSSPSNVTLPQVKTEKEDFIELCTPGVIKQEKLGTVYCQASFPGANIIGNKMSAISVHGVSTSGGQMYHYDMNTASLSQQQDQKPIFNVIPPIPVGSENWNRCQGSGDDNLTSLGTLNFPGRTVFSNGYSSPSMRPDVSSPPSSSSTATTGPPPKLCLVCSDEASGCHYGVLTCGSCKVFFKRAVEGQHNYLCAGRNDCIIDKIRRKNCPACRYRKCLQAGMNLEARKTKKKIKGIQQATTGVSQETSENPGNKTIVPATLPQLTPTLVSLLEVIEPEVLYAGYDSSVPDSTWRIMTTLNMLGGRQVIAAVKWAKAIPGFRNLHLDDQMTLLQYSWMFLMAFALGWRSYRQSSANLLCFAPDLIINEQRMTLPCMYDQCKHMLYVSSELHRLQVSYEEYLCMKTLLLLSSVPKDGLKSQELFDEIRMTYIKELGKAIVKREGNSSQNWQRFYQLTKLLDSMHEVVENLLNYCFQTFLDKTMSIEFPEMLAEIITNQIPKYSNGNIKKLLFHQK
# Experiment: qHTS assay to identify small molecule agonists of the glucocorticoid receptor (GR) signaling pathway (AID 720691)
# Conditions: GR-bla HeLa, beta-lactamase reporter ratio, 18 h; series mostly up to 62.4 µM
# Text: U.S. Tox21 Program National Center for Advancing Translational Sciences [NCATS] NIH Chemical Genomics Center [NCGC] U.S. Environmental Protection Agency [EPA] National Institutes of Environmental Health Sciences [NIEHS] National Toxicology Program [NTP] U.S. Food and Drug Administration [FDA] Tox21 Assay Overview: The Glucocorticoid receptor (GR) is one of the members of the nuclear receptor family of ligand-dependent transcription factors. GR plays a critical role in carbohydrate, protein and lipid metabolisms and programmed cell death. CellSensor GR-bla HeLa cell line (Invitrogen) contains a beta-lactamase reporter gene under the control of the glucocorticoid response element stably integrated into HeLa cells, a cervical cancer cell line that expresses glucocorticoid receptor. The activation of the reporter gene under culture conditions can be detected by fluorescence intensity. This cell line has been used to screen the Tox21 10K compound library and to identify the compounds that activate the GR signaling.
# Tox21 Assay Protocol Summary: The GR-bla HeLa cells were dispensed at 1500 cells/6 ul/well in 1536-well black wall/clear bottom plates using a Multidrop Combi (ThermoFisher Scientific, Waltham, MA) dispenser. After the assay plates were incubated at a 37 C/5% CO2 incubator for 4 hours, 23 nL of compounds dissolved in DMSO, positive controls or DMSO only was transferred to the assay plate by a pintool station (Kalypsys, San Diego, CA). The plates were incubated at 37 C for 18 hours. After 1 uL of LiveBLAzerTM B/G FRET substrate was added using a Flying Reagent Dispenser (Aurora Discovery, San Diego, CA), the plates were incubated at room temperature for 2 hours, and fluorescence intensity was measured by an Envision plate reader (PerkinElmer, Shelton, CT).
row,SMILES,outcome
1,CNC(=S)S,inactive
2,ClCc1ccccn1,inactive
3,CCNc1nc(Cl)nc(NC(C)(C)C#N)n1,inactive
4,NC(=O)CN1CCCC1=O,inactive
5,CCCCCCCCCCCCCl,inactive
6,O=[N+]([O-])c1ccc(Nc2ccccc2)cc1,inactive
7,CC(C)COC(=O)c1ccccc1C(=O)OCC(C)C,inactive
8,CNC(=O)Oc1cccc2c1OC(C)(C)C2,inactive
9,Brc1ccc(Br)cc1,inactive
10,CN(C)c1ccccc1,inactive
11,CCCCOCCOC(C)=O,inactive
12,CCC1(c2ccc(N)cc2)CCC(=O)NC1=O (stereo not given),inactive
13,COC(=O)Nc1nc2ccccc2[nH]1,inactive
14,O=C1CCCO1,inactive
15,CCOP(=S)(OCC)SCn1c(=O)oc2cc(Cl)ccc21,inactive
16,ClC(Cl)(Cl)c1ccccc1,inactive
17,N#Cc1nn(-c2c(Cl)cc(C(F)(F)F)cc2Cl)c(N)c1S(=O)C(F)(F)F (stereo not given),inactive
18,O=NN1CCOCC1,inactive
19,S=c1[nH]c2ccccc2[nH]1,inactive
20,O=NN(c1ccccc1)c1ccccc1,inactive

row,SMILES,outcome
1,CC1=C(C(=O)Nc2ccccc2)SCCO1,inactive
2,N#CC(c1ccccc1)c1ccccc1,inactive
3,Cc1ccc([N+](=O)[O-])cc1,inactive
4,OC(c1ccc(Cl)cc1)(c1cncnc1)c1ccccc1Cl (stereo not given),inactive
5,Cc1ccc(N=CN(C)C=Nc2ccc(C)cc2C)c(C)c1,inactive
6,CC(O)CN(CC(C)O)CC(C)O (stereo not given),inactive
7,ClCC(Cl)CCl,inactive
8,[CH3][Sn]([Cl])([Cl])[Cl],inactive
9,CCNCC,inactive
10,CCOP(=O)(OCC)OCC,inactive
11,CCOP(=S)(OCC)OP(=S)(OCC)OCC,inactive
12,Nc1ncn[nH]1,inactive
13,CCC/C=N/O,inactive
14,OCCOCCO,inactive
15,CC(C)Nc1ccc(Nc2ccccc2)cc1,inactive
16,Clc1cccc(Cl)c1,inactive
17,C[C@]12CCC(=O)C=C1CC[C@@H]1[C@@H]2CC[C@@]2(C)[C@H]1CC[C@]2(C)O,inactive
18,COc1ccc(CO)cc1,inactive
19,N#CCCCCC#N,inactive
20,CCCCSP(=O)(SCCCC)SCCCC,inactive
